Only some compounds are listed: those with a hit (about 2.7% of all), similar ones and a draw of the others.
ERa coact pot = enhances coactivator binding to human estrogen receptor alpha; coactivator binding (% of control), % at 25.6 µM; 86,000 tested, 1.3% active; P03372; AID 639; TR-FRET ERalpha-LBD/SRC-Cy5 coactivator binding, 2 h; 100 = basal binding, no effect; in the data active = activity above about 200%;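 also: binding measured in presence of low estradiol as agonist stimulus; 0% = peptide alone without receptor and 100% = receptor with peptide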
Target sequence (P03372 whole entry, looked up, the tested form may be a part): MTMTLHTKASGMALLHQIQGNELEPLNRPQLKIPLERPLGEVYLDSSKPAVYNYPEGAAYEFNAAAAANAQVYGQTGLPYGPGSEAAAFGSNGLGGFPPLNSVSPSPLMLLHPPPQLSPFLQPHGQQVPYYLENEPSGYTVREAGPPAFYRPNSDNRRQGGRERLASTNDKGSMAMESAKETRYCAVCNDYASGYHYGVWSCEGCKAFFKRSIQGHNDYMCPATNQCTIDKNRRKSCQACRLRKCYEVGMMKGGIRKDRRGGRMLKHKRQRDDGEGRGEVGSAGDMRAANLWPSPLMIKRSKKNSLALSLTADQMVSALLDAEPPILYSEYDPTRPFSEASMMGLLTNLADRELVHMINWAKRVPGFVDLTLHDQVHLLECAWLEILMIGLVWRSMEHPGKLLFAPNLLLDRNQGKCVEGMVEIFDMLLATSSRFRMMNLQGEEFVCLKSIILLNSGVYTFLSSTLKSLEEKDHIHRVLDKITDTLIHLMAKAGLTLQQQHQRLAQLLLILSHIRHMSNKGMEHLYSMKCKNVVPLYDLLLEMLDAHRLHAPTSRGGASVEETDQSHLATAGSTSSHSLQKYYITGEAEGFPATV
MRP-1 activ = activates MRP-1. H69AR cells + doxorubicin, viability rescue, CellTiter-Glo. viability increase, % at 10 µM. 140,000 tested, 0.61% active. AID 799;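 active = viability gain under doxorubicin at or above a set limit, the compound median plus 3 SD, cut at about 4.7% in these data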;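 also: MRP-1 overexpressing cells given doxorubicin 25 µM after compound pretreatment; 18-22 h compound pretreatment then 72 h with doxorubicin before readout; 0% = doxorubicin-only wells and 100% = vehicle-treated cells without doxorubicin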
MRP resist rev = MRP-mediated drug resistance reversal. AID 602. 85,000 tested, 0.04% active. H69AR cells + 2 uM doxorubicin, CellTiter-Glo, 72 h. differential viability (reversal), % at 10 µM;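 active = viability drop by adding the cancer drug above about 55%, with treated viability meeting a 40% cutoff, limit read from the data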;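 also: viability without doxorubicin minus viability with 2 µM doxorubicin for each compound; larger differential means the compound sensitizes cells more to doxorubicin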
ERb coact inh = ER-beta (human) coactivator binding inhibition | Q92731 | TR-FRET ER-beta LBD / SRC1-Cy5 peptide binding; receptor agonist-loaded with 1 µM estradiol | inhibition, % at 25.6 µM | 86,000 tested, 1.3% active | AID 633;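 active = compounds whose percent inhibition of the receptor-coactivator binding signal exceeds about 50% in the single-dose screen, limit read from the data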;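 also: 0% = receptor plus peptide wells without compound and 100% = peptide-only wells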
ERa SRC1 inh = ER-alpha (human) coactivator binding inhibition | P03372 | TR-FRET ER-alpha LBD / SRC-1 peptide, estradiol-bound | inhibition, % at 25.6 µM | 86,000 tested, 1.7% active | AID 629; in the data active = inhibition above about 50%;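 also: 0% = receptor plus peptide control and 100% = peptide only without receptor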
* hit, by the source's call; · = not tested or not shown; [ ] = dose if it differs, or a comment.

SMILES	ERa coact pot	MRP-1 activ	MRP resist rev	ERb coact inh	ERa SRC1 inh
CCOC(=O)c1ccc(Oc2nc(N(C)C)nc(N(C)C)n2)cc1	85.1	3.0	14.3	-2.3	1.8
COc1cccc2cc(C(C)=O)c(=O)oc12	108.5	-2.2	5.2	-11.3	-17.3
O=C(Nc1ccc(N2CCCCC2)cc1)c1ccccc1	·	-0.8	·	·	·
CCNc1oc(-c2cccc3ccccc23)nc1C#N	116.5	7.3*	7.0	2.2	35.1
COc1ccc(CNS(=O)(=O)c2cccc(S(=O)(=O)N3CCOCC3)c2)cc1	100.5	-0.2	16.2	-0.2	-0.1
CN(Cc1cc(=O)n2ccsc2n1)c1ccccc1	·	0.9	·	·	·
O=C(Nc1ccc(N2CCN(c3ccc(O)cc3)CC2)cc1)Oc1ccccc1	30.2	-3.4	-14.1	57.2*[fluorescence artefact?]	94.6*[fluorescence artefact?]
C=C(C)CNC(=S)NNC(=O)c1ccc(Br)cc1	·	-1.3	·	·	·
CC(=O)c1c(C)[nH]c(C(=O)COc2cc(C)ccc2C(C)C)c1C	114.0	-1.9	2.8	3.8	-14.6
CN1C(=O)CC(C(=O)O)SC1=Nc1cc(Cl)cc(Cl)c1 (centres undefined)	·	0.3	·	·	·
Fc1ccccc1-c1nc(N2CCCCC2)c2ccccc2n1	78.1	-0.5	-0.8	-8.1	-6.0
O=Cc1cn(-c2ccccc2)nc1-c1cc2cc(O)ccc2oc1=O	·	-4.0	·	·	·
CCNC(=O)c1oc2c(c1C)C(=O)CC(C)(C)C2	101.0	1.2	7.0	-7.1	1.7
S=C(NNc1ccc2ccccc2c1)NC1CCCCC1	·	-3.3	·	·	·
Nc1ccc2nc(-c3ccc(N)c(Cl)c3)[nH]c2c1	26.6	-3.3	-10.6	54.1*[fluorescence artefact?]	92.5*[fluorescence artefact?]
CCn1cc(SCC(=O)NCc2ccc3c(c2)OCO3)c2ccccc21	111.0	-3.0	18.4	53.1*	-5.1
N#Cc1cn(-c2ccccc2)nc1-c1cc2ccccc2oc1=O	212.2*[fluorescence artefact?]	-0.1	9.1	-10.5	0.4
c1ccc(CNc2nc3ccccc3n3cnnc23)cc1	238.0*[fluorescence artefact?]	-0.2	9.4	6.5	4.5
COC(=O)C(NC(=O)CCc1c(C)nc2ncnn2c1C)C(C)C (centres undefined)	84.8	0.7	4.7	66.3*[fluorescence artefact?]	-7.9
O=C(Nc1ccc(N2CCOCC2)cc1)Nc1ccc2nc(-c3ccco3)c(-c3ccco3)nc2c1	31.5	-3.1	-7.0	58.6*[fluorescence artefact?]	52.5*[fluorescence artefact?]
Cc1ccccc1Cn1c(=O)n(-c2ccccc2)c(=O)c2ccc(C(=O)NCc3ccco3)cc21	·	-3.8	·	·	·
O=C(NC(=S)NC(c1ccccc1)c1ccncc1)c1ccccc1 (centres undefined)	·	-2.0	·	·	·
COc1ccccc1N1CCN(C(=O)c2cc3c(s2)CCC3)CC1	60.8	-2.6	-0.6	43.3	64.3*
Cc1cc(NC(=O)CN2C(=O)S/C(=C\c3ccccc3)C2=O)no1	·	5.1*	·	·	·
CCOC(=O)N1CCN(S(=O)(=O)c2ccc(C(=O)Nc3nc4ccccc4s3)cc2)CC1	280.0*[fluorescence artefact?]	-2.1	2.4	30.2	42.1
SMILES	ERa coact pot	MRP-1 activ	MRP resist rev	ERb coact inh	ERa SRC1 inh
COc1cc(-c2c(C#N)c(N)nc3c2c(C)nn3-c2ccc(C)c(C)c2)cc(OC)c1OC	458.8*[fluorescence artefact?]	-6.8	-5.3	53.7*[fluorescence artefact?]	32.6
Cc1ccc(S(=O)(=O)N2CCC(C(=O)Nc3nnc(-c4ccco4)s3)CC2)cc1	200.1*[fluorescence artefact?]	-1.6	-15.4	21.1	25.0
N=c1c(C(=O)NCc2ccc3c(c2)OCO3)cc2c(=O)n3ccccc3nc2n1Cc1cccnc1	4.5	-3.1	7.5	57.2*	91.6*[fluorescence artefact?]
COc1ccc2c(Cl)c(-c3nnc(SCC(=O)c4ccccc4)n3C)sc2c1	240.9*	-1.3	-1.1	-13.7	8.0
Cc1ccc(-c2nc3ccccc3[nH]2)cc1NC(=O)c1sc2cc(Cl)ccc2c1Cl	·	-0.7	·	·	·
Cn1nc(SCC(=O)O)sc1=S	49.7	0.6	-13.7	6.5	69.9*[fluorescence artefact?]
Cc1ccc(NC(=O)C(=O)c2c(-c3ccccc3)cc3ccccn23)cc1S(=O)(=O)N1CCOCC1	103.8	4.8*	13.3	-3.6	-10.8
Cc1cccc(-c2nnc3n2N=C(c2ccc(Br)cc2)CS3)c1	297.1*	·	-15.1	38.0	55.7*[fluorescence artefact?]
CCN1C2=C(C(=O)CCC2)C(c2ccc(O)c(Br)c2)C2=C1CCCC2=O	59.1	-1.2	-10.6	60.3*	56.4*[fluorescence artefact?]
Cc1ccc(-n2c(SCC(=O)NCc3ccco3)nc3sc(C)c(C)c3c2=O)cc1	162.7	-4.9	12.2	6.0	4.1
Cc1cc(C)c(C(=O)CC2(O)C(=O)Nc3ccccc32)cc1C (centres undefined)	97.1	-0.3	9.1	11.9	14.3
COc1ccccc1N=C1SCC(=O)N1c1ccccc1OC	·	-0.5	·	·	·
CCOC(=O)c1nn(-c2ccccc2C)c2nc(-c3ccc(Cl)cc3)c(C#N)c(=O)n12	·	-2.8	·	·	·
COc1ccccc1NC(=O)c1[nH]c(C)c(C(C)=O)c1C	104.8	-1.3	4.8	-5.6	-0.6
Nc1ccc2nc(-c3ccccc3)[nH]c2c1	80.0	-5.7	-19.8	24.7	82.0*[fluorescence artefact?]
CCOC(=O)c1[nH]c2c(c1C)C(=O)CC(c1ccco1)C2 (centres undefined)	93.4	-4.7	-15.3	55.9*[fluorescence artefact?]	65.2*
CCOC(=O)c1ccc(NC(=S)N2CCSC2c2ccc(Br)cc2)cc1 (centres undefined)	·	0.3	·	·	·
Nc1c(C(=O)c2cccs2)oc2ccccc12	258.8*[fluorescence artefact?]	-2.0	-7.0	-4.4	-14.7
O=C(NC(=S)NCCN1CCOCC1)c1ccccc1Br	·	0.4	·	·	·
CNc1sc(C(=O)c2cccs2)c(N)c1-c1nc2ccccc2s1	73.3	9.0*	-13.7	33.6	28.2
C=CCOC(=O)C(C#N)c1nc2ccccc2nc1N1CCN(c2ccccc2OCC)CC1 (centres undefined)	127.6	5.2*	5.1	-5.8	-10.0
CCn1c(=N)c(C(=O)NC)cc2c(=O)n3cccc(C)c3nc21	100.7	·	-5.4	-4.0	-7.2
O=C(Nc1ccc2nc(-c3ccco3)c(-c3ccco3)nc2c1)NC1CC1	6.6	-3.4	-29.4	108.9*[fluorescence artefact?]	99.5*[fluorescence artefact?]
COc1ccc(-c2c3c(nc4sc(C(=O)Nc5ccccc5)c(N)c24)CCC3)cc1	185.2	·	-5.5	24.0	68.4*[fluorescence artefact?]
Cc1sc2ncnc(NCc3ccco3)c2c1C	61.4	-4.1	-1.6	53.6*	58.1*
SMILES	ERa coact pot	MRP-1 activ	MRP resist rev	ERb coact inh	ERa SRC1 inh
Cc1cc2cc(CNC(=O)c3ccc(S(=O)(=O)N4CCCCC4)cc3)ccc2n1C	404.3*[fluorescence artefact?]	-1.5	-18.6	45.9	22.6
Cc1cc(C)n(CCC(=O)N/N=C/c2ccccc2O)n1	·	5.6*	·	·	·
CC(C)Cn1c(N)c(C(=O)CSc2nc3ccccc3n2C)c(=O)n(C)c1=O	·	-4.6	·	·	·
N=c1c(C(=O)NCc2ccccc2)cc2c(=O)n3ccccc3nc2n1Cc1ccco1	67.8	-4.0	-20.4	47.5	71.1*[fluorescence artefact?]
O=C(Nc1ccc(OC(F)(F)F)cc1)c1n[nH]c(Cn2cncn2)n1	·	4.9*	·	·	·
Cc1sc2nc(SCC(=O)NCc3ccco3)n(-c3ccccc3)c(=O)c2c1C	229.1*[fluorescence artefact?]	-1.3	6.8	6.0	14.6
O=C(Nc1ccc(Oc2ccccc2)cc1)C1CCCN(c2ncccn2)C1 (centres undefined)	86.0	-0.2	-24.0	23.0	8.7
